FBPA Giardia inh: blocks Giardia fructose-bisphosphate aldolase activity | A8B2U2 | purified Giardia FBPA | Potency, µM (doses to about 59.6 µM), for inactives: at the highest dose activity, negative = inhibition, hits mostly inhibitors | actives 0.71% (n = 290,000); note: potency is the fitted concentration of half-maximal effect; % is set by controls: 0 for no effect and ±100 for the full control effect; nearly all actives have a fitted effect of over 55% in size
Target sequence (A8B2U2 whole entry, looked up): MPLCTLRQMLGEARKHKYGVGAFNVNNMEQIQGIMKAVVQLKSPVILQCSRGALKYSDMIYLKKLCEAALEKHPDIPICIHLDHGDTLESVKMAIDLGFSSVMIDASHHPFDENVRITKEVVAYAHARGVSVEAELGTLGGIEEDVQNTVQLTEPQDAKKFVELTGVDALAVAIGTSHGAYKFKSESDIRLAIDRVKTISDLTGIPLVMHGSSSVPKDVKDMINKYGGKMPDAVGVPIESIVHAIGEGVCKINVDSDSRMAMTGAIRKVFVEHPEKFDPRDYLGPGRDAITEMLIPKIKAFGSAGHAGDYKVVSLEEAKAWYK
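Giardia FBPA (40 nM reagent) was preincubated 10 min at RT with compound (up to 57.5 uM final), then substrate plus GAPDH/TPI/NAD/arsenate coupling system with diaphorase/resazurin was added; resorufin fluorescence (525/598 nm) was read after 20 min.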
CHX counter: counter-screen for Shiga toxin inhibitors: cycloheximide protein synthesis inhibition; cell reporter, cycloheximide protein synthesis inhibition counterscreen; max response, %; actives 12% (n = 300,000); in the data active = max response mostly above about 13%, no sharp cut-off; inactive = mostly below about 14%; note: read at 38.3 µM for the half of the compounds with a filed dose; 0% is about no effect
NS1 function inh: inhibitors of influenza NS1 protein function; Potency, µM (titrated, usually from 46.1 µM), for inactives: at the highest dose activity, positive = more growth; actives 0.4% (n = 270,000); AID 2326; calls by dose curve; note: potency is the fitted concentration of half-maximal effect; actives are rising curves; nearly all actives have a fitted effect of over 50% in size
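Recovery from NS1-induced slow growth read by OD600 in budding yeast switched to galactose assay medium (pH 6.0, -URA) at 1:100 dilution. Compound 23 nl per well; the matching strain lacking NS1 serves as control.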
Shiga toxin inh: blocks Shiga toxin action in Vero cells | actives 9.2% (n = 290,000) | AID 2315 | Vero cells, Shiga toxin protein synthesis inhibition reporter | inhibition, % at 38.7 µM; in the data active = inhibition mostly above about 28%, no sharp cut-off; inactive = mostly below about 43%; note: 0% is about no effect
Pf growth 96h: P. falciparum growth inhibition at 96 hour, primary screen for plastid delayed-death inhibitors | P. falciparum luciferase reporter growth, 96 h | Potency, µM (top dose mostly 28.7 µM), without a hit: top-dose activity change, negative = inhibition, hits mostly inhibitors | actives 6.9% (n = 320,000); note: potency is the fitted concentration of half-maximal effect; % is set by controls: 0 for no effect and ±100 for the full control effect
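P. falciparum expressing integrated firefly luciferase, in erythrocytes at 2% hematocrit, 0.05% parasitemia, incubated with compounds 96 h at 37 C, 5% CO2. Growth inhibition read as loss of luminescence; two-generation exposure targets delayed-death apicoplast inhibitors.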
Pf growth 48h: P. falciparum growth inhibition at 48 hours (one generation); P. falciparum luciferase growth in erythrocytes, 48 h; Potency, µM (titrated, usually from 28.7 µM), inactives show top-dose activity change, negative = inhibition, most hits filed as inhibitors; actives 5.9% (n = 310,000); note: potency is the fitted concentration of half-maximal effect; % is set by controls: 0 for no effect and ±100 for the full control effect
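Growth was read as firefly luciferase luminescence after a 48 h, 37 C, 5% CO2 exposure of compounds to reporter-bearing P. falciparum cultures (0.1% parasitemia, 2% hematocrit final) in Albumax-supplemented RPMI 1640.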
Active calls of the source: *; ? = inconclusive; . = not tested or not shown; [ ] = dose if it differs, or a comment. Hits are enriched below; roughly 21% of the tested compounds scored in any of these assays. Unless noted, calls come from the whole dose curve; as a rule, active = well fitted curve in the direction sought with a large enough effect; inconclusive = small, poorly fitted or top-dose-only effect, or another doubt; inactive = no such curve, though single readings can be large; an effect the other way counts as inactive or inconclusive.

SMILES	FBPA Giardia inh	CHX counter	NS1 function inh	Shiga toxin inh	Pf growth 96h	Pf growth 48h
CCOC(=O)c1c(C)[nH]c(N=Nc2cccc(OC)c2)c1C	-11.6%	57.9*	.	154.4*	256.0%	357.6%
Cc1cccc(N2CCN(C(=O)c3cccc(N4CCCC4=O)c3)C(C)C2)c1 (stereo unspecified)	.	1.4	5.2%	5.8	?	?
O=C(/C=C/c1ccccc1O)c1ccc(Cl)cc1	-8.9%	41.2*	-34.5%	57.6*	14.7µM*	27.2%
CS(=O)(=O)N(CC(=O)Nc1cccc(Br)c1)Cc1ccccc1	8.8%	-1.8	-4.7%	-3.6	73.8%	22.7%
CCOc1cc2[nH]c(=S)n(CCCOC)c(=O)c2cc1OCC	-1.1%	-2.4	-3.0%	-11.3	6.57µM*	-7.9%
O=C(Nc1cccnc1Cl)c1cc(-c2ccc(O)cc2)on1	3.9%	24.7*	3.6%	72.6*	-19.7%	40.4%
CCOc1ccc(CCNc2nc3ccccc3n3c(C)nnc23)cc1OCC	-5.1%	-2.6	0.7%	-3.1	16.1%	5.22µM*
CCOC(=O)C1=CN(CC2CCCO2)C=C(C(=O)OCC)C1c1ccccc1C(F)(F)F (stereo unspecified)	-7.8%	-6.2	-4.1%	-6.2	?	8.28µM*
COc1cc(OC)cc(C(=O)N2CCCc3ccccc32)c1	3.7%	24.0*	-60.8%	85.2	0.0%	0.0%
O=C(COc1ccc(S(=O)(=O)N2CCOCC2)cc1)N1CCN(c2ccccc2)CC1	-0.8%	-1.2	-17.4%	7.7	88.0%	?
COc1ccc(C(=O)Nc2nc3ccc4nc(C)sc4c3s2)cc1	-0.4%	-2.0	3.4%	-2.8	3.0%	23.7%
Nc1cc2sc(-c3ccc(C(=O)O)cc3)nc2cc1Cl	-29.9%	25.7*	0.8%	30.8*	19.7%	131.6%
CC(=O)N1CC2(NC(=O)c3ccccc3N2)c2ccccc21 (stereo unspecified)	0.7%	-0.6	7.7%	-6.5	-0.4%	6.0%
COc1cc(OC)c(C(=O)Nc2cc(Cl)ccc2-n2cncn2)cc1OC	.	.	.	.	5.86µM*	5.86µM*
O=C1C2C3C=CC(CC3)C2C(=O)N1c1cccc(Br)c1 (stereo unspecified)	-7.4%	-2.6	16.3%	-2.1	-14.4%	-24.5%
CCCCCCCc1nc2c(=O)n(C)c3ccccc3c2o1	0.8%	-4.5	-1.1%	-8.2	16.1%	.
Cc1c(/C=N\NC(=O)c2cccc(F)c2)cnn1C	3.6%	44.8*	0.6%	92.1*	7.2%	25.4%
CCN(CC)C(=O)C(Sc1ccccc1)c1ccccc1 (stereo unspecified)	-3.1%	0.7	1.7%	-12.8	.	-15.1%
COC(=O)Cc1ccc(NC(=O)c2ccccc2Br)cc1	-11.3%	15.1*	-0.9%	50.2	16.9%	4.9%
Cc1ccc(-c2n[nH]c(=O)c3ccccc23)cc1S(=O)(=O)NCC1CCCO1 (stereo unspecified)	.	-6.4	-1.1%	3.7	?	-9.6%
N=C1S/C(=C\c2ccc(-c3cccc(Cl)c3)o2)C(=O)N1c1nccs1	23.4%	8.6	8.9%	9.8	?	4.65µM*
COc1ccc2cc3cc(C(=O)N4CCCC(C)C4)oc3nc2c1 (stereo unspecified)	0.4%	37.7*	-1.0%	82.0*	11.7µM*	18.1%
Cc1noc(C)c1S(=O)(=O)N(CC(=O)NC1CCCC1)c1ccc(C(C)C)cc1	.	10.3	9.4%	18.1	-14.3%	-6.0%
Cc1cccc(C)c1NC(=S)N/N=C/c1c(Cl)cccc1Cl	-0.8%	-0.8	.	8.6	22.9%	25.8%
Cc1ccnc(NC(=O)CCCOc2cc(=O)n(C)c3ccccc23)c1	-3.0%	16.0*	-18.5%	63.3	-12.0%	-24.2%
Cc1nc2ccccc2c(=O)n1/N=C/c1ccc2ccccc2c1O	?	46.2*	0.0%	74.2*	?	?
O=C(NC1CCCC1)c1cc(COc2ccc3ncccc3c2)on1	-8.2%	-2.9	-7.7%	-8.0	-6.0%	-20.5%
COCCn1c(=O)cnc2cnc(OCc3ccccc3)nc21	4.3%	.	.	.	.	.
CCC1CCc2c([nH]c3ccccc3c2=O)O1 (stereo unspecified)	-4.2%	-2.1	-21.1%	12.3	2.33µM*	?
Cc1ccc2nc(N(CCCN(C)C)C(=O)c3ccc4ncsc4c3)sc2c1	-21.3%	40.6*	-9.6%	89.0*	-29.7%	-6.4%
